These results are taken from PubChem BioAssay (NCI).

This is part of a sample that, as a whole, favours compounds with a hit. Of some 83,000 tested, about 20% had one in any assay.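 Treatment: one concentration, 48 hours, 96-well format. Scoring: percent growth, with anything below 10 considered active.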 A number with no mark means an inactive call. Calls of active or inactive are those of the source.

Test systems include SR leukemia; RPMI-8226 leukemia; OVCAR-8 ovarian; OVCAR-5 ovarian; OVCAR-4 ovarian; SK-OV-3 ovarian; IGROV1 ovarian; OVCAR-3 ovarian; HS 578T breast; NCI/ADR-RES ovarian; T-47D breast; BT-549 breast; MDA-MB-435 melanoma; SW-620 colon; MCF7 breast; HCT-116 colon; HCC-2998 colon; KM12 colon.
Holding throughout (assay): NCI-60 one-dose screen, 48 h (100 = growth as untreated, 0 = no growth, -100 = all killed)
Holding throughout (details): 10 µM unless noted

For `COc1ccc2c(O)c(/C=C3\N=Nc4ccccc43)oc2c1C[C@H]1CCNC[C@H]1F`, the growth with SR leukemia is -23.4% (active); in the test with RPMI-8226 leukemia, 60.4%; in the test on OVCAR-8 ovarian, 61%; with OVCAR-5 ovarian, 35.4%; with OVCAR-4 ovarian it was 57.6%; with SK-OV-3 ovarian, 69%. Also, the growth in the test on IGROV1 ovarian is 62.7%; in the test with OVCAR-3 ovarian it was 66.4%; in the test on HS 578T breast, 54.7%; with NCI/ADR-RES ovarian, 82.4%; with T-47D breast it was 83.3%; with BT-549 breast, 71.2%. Further, the growth in the test on MDA-MB-435 melanoma is 35.4%; in the test on SW-620 colon, 15.6%; with MCF7 breast, 12.1%; in the test with HCT-116 colon, 26.7%; with HCC-2998 colon it was 49.7%; in the test on KM12 colon it was 2.5% (active).
Consider `CCCCCSB(SCCCCC)c1ccccc1`, for which the growth in the test on SR leukemia is 98.5%; in the test on RPMI-8226 leukemia it was 100%; in the test on OVCAR-8 ovarian it was 97%; with OVCAR-5 ovarian it was 101%; in the test on OVCAR-4 ovarian, 100%; in the test with SK-OV-3 ovarian it was 104%. The growth was 97.1% in the test on IGROV1 ovarian; 109% in the test with OVCAR-3 ovarian; 109% with HS 578T breast; 98.4% in the test with NCI/ADR-RES ovarian; 94.3% in the test on T-47D breast; 105% with BT-549 breast. Further, the growth with MDA-MB-435 melanoma is 103%; in the test with SW-620 colon it was 100%; in the test on MCF7 breast, 104%; in the test with HCT-116 colon, 106%; in the test on HCC-2998 colon, 88.7%; in the test on KM12 colon, 107%.
In the case of `CCSC1=CC(=O)c2ccccc2C1=O`, the growth with SR leukemia is 37.6%; in the test on RPMI-8226 leukemia, 45.7%; in the test on OVCAR-8 ovarian it was 49.4%; with OVCAR-5 ovarian it was 116%; in the test with OVCAR-4 ovarian it was -95.2% (active); with SK-OV-3 ovarian, 95.6%. For the same compound, the growth with IGROV1 ovarian was 59.5%; with OVCAR-3 ovarian it was -26.7% (active); in the test on HS 578T breast, 94.8%; in the test with NCI/ADR-RES ovarian it was 71.8%; in the test with T-47D breast, -41.9% (active); with BT-549 breast it was 91.4%. The growth was 80.2% in the test with MDA-MB-435 melanoma; 54.9% in the test on SW-620 colon; 12.9% in the test on MCF7 breast; 2.56% (active) with HCT-116 colon; 117% in the test on HCC-2998 colon; 93.8% in the test with KM12 colon.
For `C[C@@H]1O[C@@H](O[C@@H]2C[C@H](c3ccc4c(c3O)C(=O)C3=C(C4=O)[C@@]4(O)C(=O)C[C@](C)(O)C[C@@]4(O)C=C3)O[C@H](C)[C@H]2O)C[C@H](O)[C@@H]1O`, the growth in the test with SR leukemia was 76.7%; in the test with RPMI-8226 leukemia, 92%; in the test on OVCAR-8 ovarian, 96.7%; in the test on OVCAR-5 ovarian, 102%; in the test on OVCAR-4 ovarian, 92%; in the test with SK-OV-3 ovarian, 106%. The growth is 91.2% with IGROV1 ovarian; 105% with OVCAR-3 ovarian; 94.4% with HS 578T breast; 91.8% with NCI/ADR-RES ovarian; 93.8% in the test on T-47D breast; 100% in the test on BT-549 breast. For the same compound, the growth in the test on MDA-MB-435 melanoma was 103%; in the test with SW-620 colon it was 95%; in the test with MCF7 breast it was 91.8%; with HCT-116 colon it was 98.9%; in the test with HCC-2998 colon it was 102%; in the test with KM12 colon, 99.7%.
For the compound `CC12CCC(/C(=C/NNc3ccc([N+](=O)[O-])cc3[N+](=O)[O-])C1=O)C2(C)C` (centres undefined), the growth with SR leukemia was 56.5%; with RPMI-8226 leukemia, 73.8%; in the test with OVCAR-8 ovarian it was 72.7%; in the test on OVCAR-5 ovarian, 74.5%; in the test on OVCAR-4 ovarian, 74.2%; with SK-OV-3 ovarian, 89.6%. Moreover, the growth was 68.6% in the test with IGROV1 ovarian; 87.4% with OVCAR-3 ovarian; 110% with HS 578T breast; 76.5% in the test with NCI/ADR-RES ovarian; 56.8% in the test with T-47D breast; 69.4% with BT-549 breast. In addition, the growth with MDA-MB-435 melanoma is 70.5%; with SW-620 colon, 64.8%; in the test on MCF7 breast, 50.6%; with HCT-116 colon it was 50.7%; in the test on HCC-2998 colon, 93.4%; with KM12 colon, 90.7%.
On to `O=C(CCCCCCN1CC(=O)N2[C@@H](c3ccc(Cl)cc3)c3[nH]c4ccccc4c3C[C@H]2C1=O)NO`, for which the growth in the test with SR leukemia is 20.2%; with RPMI-8226 leukemia it was 22.4%; in the test with OVCAR-8 ovarian it was 57.7%; with OVCAR-5 ovarian, 69.9%; with OVCAR-4 ovarian it was 59.3%; with SK-OV-3 ovarian it was 82.9%. The growth with IGROV1 ovarian is 53.8%; in the test with OVCAR-3 ovarian it was 66.7%; in the test with HS 578T breast, 67.9%; in the test on NCI/ADR-RES ovarian, 93%; in the test on T-47D breast, 42.1%; in the test with BT-549 breast, 77.2%. In addition, the growth with MDA-MB-435 melanoma was 53.9%; in the test with SW-620 colon, 62.9%; in the test on MCF7 breast, 46.2%; in the test with HCT-116 colon, 38.6%; with HCC-2998 colon it was 81.2%; in the test with KM12 colon it was 75.1%.
As for `C#Cc1cccc(Nc2nc3ccc([N+](=O)[O-])cc3nc2Nc2cccc(C#C)c2)c1`, the growth in the test on SR leukemia was -22.1% (active); with RPMI-8226 leukemia, -21.7% (active); in the test with OVCAR-8 ovarian, -23.3% (active); in the test on OVCAR-5 ovarian, -17.6% (active); with OVCAR-4 ovarian, -43.7% (active); in the test with SK-OV-3 ovarian, -84.9% (active). The growth in the test with IGROV1 ovarian is -29% (active); with OVCAR-3 ovarian, -67.4% (active); with HS 578T breast it was -19.1% (active); in the test with NCI/ADR-RES ovarian it was -9.97% (active); with T-47D breast it was -36.1% (active); in the test with BT-549 breast, -59.3% (active). Further, the growth with MDA-MB-435 melanoma was -78% (active); in the test with SW-620 colon, -64.2% (active); in the test on MCF7 breast it was -12.6% (active); in the test with HCT-116 colon it was -94.7% (active); in the test on HCC-2998 colon it was -80.8% (active); in the test with KM12 colon, -77.9% (active).
In the case of `C[Se]C(=O)CC1=C2C=C(F)C=CC2/C(=C\c2ccc(S(C)=O)cc2)C1C` (centres undefined), the growth with SR leukemia was 22.5%; in the test on RPMI-8226 leukemia it was -23.9% (active); in the test on OVCAR-8 ovarian, -66.1% (active); with OVCAR-5 ovarian, 17.6%; in the test on OVCAR-4 ovarian, 26.7%; with SK-OV-3 ovarian, 6.54% (active). Also, the growth in the test on IGROV1 ovarian was 21.3%; in the test with OVCAR-3 ovarian it was -7.75% (active); with HS 578T breast it was 2.31% (active); in the test on NCI/ADR-RES ovarian, 2.59% (active); with T-47D breast, 48.7%; in the test with BT-549 breast it was -89.8% (active). Also, the growth is -25.9% (active) with MDA-MB-435 melanoma; 4.55% (active) with SW-620 colon; 15.5% in the test with MCF7 breast; 7.49% (active) in the test on HCT-116 colon; 68.9% with HCC-2998 colon; 50.1% in the test with KM12 colon.
